# In the supplement of paper PMC11219838:
# Test system: Meloidogyne hapla J2
# Assay: proportion of mobile M. hapla J2 relative to DMSO control (fraction of DMSO control); higher = more viable, less nematicidal, active = 0.7 or less
# Conditions: 60 µM; 5 days; temperature: 20 °C
# In short: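 About 25 M. hapla J2 were added per 96-well well in distilled water, and compound was pinned to 60 µM final (0.6% v/v DMSO). Sealed plates were shaken at 200 rpm for 5 days at 20 °C, then 2 µL 1 M NaOH was added before microscopic mobility scoring. Mobility was divided by the mean of eight DMSO wells on the same plate, and two biological replicates were averaged.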
row,Structure (SMILES),proportion of mobile M. hapla J2
1,Cc1ccc(-c2nc(-c3ccc4c(c3)OCO4)no2)cc1,1 (inactive)
2,Clc1ccc(-c2noc(-c3ccc4c(c3)OCCO4)n2)cc1,1.02 (inactive)
3,COc1ccc(-c2noc(-c3ccc(C)cc3)n2)cc1,0.998 (inactive)
4,COc1ccc(Cl)cc1-c1nc(-c2ccccc2C)no1,0.852 (inactive)
5,CCOc1nc(-c2ccc(C)cc2)ccc1-c1noc(-c2ccncc2)n1,0.901 (inactive)
6,CCCCCSc1nnc(-c2ccc(Cl)cc2Cl)o1,0.96 (inactive)
7,Cc1cc(OCc2nc(-c3ccncc3)no2)c(C)c(C)c1Br,1.06 (inactive)
8,Cc1cccc(-c2noc(-c3cccc(Br)c3)n2)c1,0.87 (inactive)
9,COc1ccc(-c2noc(-c3ccc(C)cc3Cl)n2)cc1,0.969 (inactive)
10,Clc1ccc(-c2nc(-c3ccc4c(c3)OCO4)no2)cc1,1.03 (inactive)
11,Cc1cc(Cl)ccc1OCc1nc(-c2ccncc2)no1,1.02 (inactive)
12,O=C(CSc1nnc(-c2ccc(Br)cc2)o1)Nc1cccc2ccccc12,0.923 (inactive)
13,O=S(=O)(CCC(F)=C(F)F)c1ncc(Cl)s1 [fluensulfone],0.0622 (active)
14,C#CCOc1ccc(-c2nc(-c3ccccc3)no2)cc1,1.06 (inactive)
15,O=C(CSc1nnc(-c2cccc(Cl)c2)o1)NC1CCCCC1,0.874 (inactive)
16,CCCc1nnc(SCc2nnc(-c3ccccc3)o2)o1,1.03 (inactive)
17,COc1ccc(Cl)cc1-c1noc(-c2cccc(C)c2)n1,1.05 (inactive)
18,CCn1cc(C(=O)CSc2nnc(-c3ccccc3)o2)c2ccccc21,0.987 (inactive)
19,CC(Oc1ccc(C(C)(C)C)cc1)c1nc(-c2ccncc2)no1 (stereo not drawn),0.856 (inactive)
20,CCc1ccc(OCc2nc(-c3ccccn3)no2)cc1,0.966 (inactive)

row,Structure (SMILES),proportion of mobile M. hapla J2
1,COc1nc(C)ccc1-c1noc(-c2ccc(Cl)cc2)n1,0.832 (inactive)
2,Cc1ccccc1-c1noc(-c2ccccc2C(=O)NCc2ccccc2)n1,0.874 (inactive)
3,c1ccc(-c2noc(COc3cccc4ccccc34)n2)nc1,0.936 (inactive)
4,Cc1cccc(OCc2nc(-c3ccccc3Cl)no2)c1,1.08 (inactive)
5,O=C(CSc1nnc(-c2ccc(Cl)cc2Cl)o1)N1CCCCC1,0.934 (inactive)
6,O=C(CSc1nnc(-c2ccccc2Cl)o1)NCc1ccco1,0.961 (inactive)
7,COc1ccc(-c2noc(-c3cccc(C)c3)n2)cc1,1.08 (inactive)
8,COc1cccc(-c2noc(COc3ccccc3C)n2)c1,0.861 (inactive)
9,Cc1ccccc1CSc1nnc(-c2ccco2)o1,0.547 (active)
10,O=C(CSc1nnc(-c2ccco2)o1)Nc1cccc(C(F)(F)F)c1,0.879 (inactive)
11,CCOC(=O)c1sc(NC(=O)CSc2nnc(-c3ccc(Cl)cc3)o2)c(C#N)c1C,0.929 (inactive)
12,Cc1nc(CSc2nnc(-c3ccccc3)o2)cs1,0.282 (active)
13,COc1nc(C)ccc1-c1noc(-c2ccccc2Cl)n1,1.02 (inactive)
14,Fc1ccc(-c2nc(-c3ccc4c(c3)OCO4)no2)cc1,1.02 (inactive)
15,O=C(CSc1nnc(-c2ccccc2)o1)Nc1ccc(F)cc1F,1.03 (inactive)
16,COc1ccccc1-c1nnc(SCc2ccccc2C#N)o1,0.94 (inactive)
17,COc1nc(-c2ccccc2)ccc1-c1noc(-c2ccco2)n1,0.685 (active)
18,Cc1ccc(-c2noc(-c3ccc4c(c3)OCCO4)n2)cc1,1 (inactive)
19,Cc1cc(OCc2nc(-c3ccccc3)no2)cc(C)c1Cl,1.05 (inactive)

# Test system: Caenorhabditis elegans dauer (daf-2(e1370))
# Assay: proportion of mobile C. elegans dauer larvae relative to DMSO control (fraction of DMSO control); higher = more viable, less nematicidal, active = 0.63 or less; extreme values may be limits of the assay
# Conditions: 60 µM; 5 days; temperature: 20 °C
# In short: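 The proportion of mobile worms, relative to DMSO wells, was scored by dissection microscope and averaged over two biological replicates. Worms were C. elegans dauers, about 20 per well in liquid NGM in 96-well plates, generated from synchronized larvae on MYOB plates with E. coli OP50 at 25 °C for 48 h. They were treated with compound pinned to 60 µM final (0.6% v/v DMSO) and kept in sealed plates shaken at 200 rpm for 5 days at 20 °C.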
row,Structure (SMILES),proportion of mobile C. elegans dauer larvae
1,Cc1ccc(-c2nc(-c3ccc4c(c3)OCO4)no2)cc1,1 (inactive)
2,Clc1ccc(-c2noc(-c3ccc4c(c3)OCCO4)n2)cc1,1 (inactive)
3,COc1ccc(-c2noc(-c3ccc(C)cc3)n2)cc1,1 (inactive)
4,COc1ccc(Cl)cc1-c1nc(-c2ccccc2C)no1,1 (inactive)
5,CCOc1nc(-c2ccc(C)cc2)ccc1-c1noc(-c2ccncc2)n1,1 (inactive)
6,CCCCCSc1nnc(-c2ccc(Cl)cc2Cl)o1,1 (inactive)
7,Cc1cc(OCc2nc(-c3ccncc3)no2)c(C)c(C)c1Br,1 (inactive)
8,Cc1cccc(-c2noc(-c3cccc(Br)c3)n2)c1,1 (inactive)
9,COc1ccc(-c2noc(-c3ccc(C)cc3Cl)n2)cc1,1 (inactive)
10,Clc1ccc(-c2nc(-c3ccc4c(c3)OCO4)no2)cc1,1 (inactive)
11,Cc1cc(Cl)ccc1OCc1nc(-c2ccncc2)no1,1 (inactive)
12,O=C(CSc1nnc(-c2ccc(Br)cc2)o1)Nc1cccc2ccccc12,1 (inactive)
13,O=S(=O)(CCC(F)=C(F)F)c1ncc(Cl)s1 [fluensulfone],1 (inactive)
14,C#CCOc1ccc(-c2nc(-c3ccccc3)no2)cc1,1 (inactive)
15,O=C(CSc1nnc(-c2cccc(Cl)c2)o1)NC1CCCCC1,1 (inactive)
16,CCCc1nnc(SCc2nnc(-c3ccccc3)o2)o1,1 (inactive)
17,COc1ccc(Cl)cc1-c1noc(-c2cccc(C)c2)n1,1 (inactive)
18,CCn1cc(C(=O)CSc2nnc(-c3ccccc3)o2)c2ccccc21,1 (inactive)
19,CC(Oc1ccc(C(C)(C)C)cc1)c1nc(-c2ccncc2)no1 (stereo not drawn),1 (inactive)
20,CCc1ccc(OCc2nc(-c3ccccn3)no2)cc1,1 (inactive)

row,Structure (SMILES),proportion of mobile C. elegans dauer larvae
1,COc1nc(C)ccc1-c1noc(-c2ccc(Cl)cc2)n1,1 (inactive)
2,Cc1ccccc1-c1noc(-c2ccccc2C(=O)NCc2ccccc2)n1,1 (inactive)
3,c1ccc(-c2noc(COc3cccc4ccccc34)n2)nc1,1 (inactive)
4,Cc1cccc(OCc2nc(-c3ccccc3Cl)no2)c1,1 (inactive)
5,O=C(CSc1nnc(-c2ccc(Cl)cc2Cl)o1)N1CCCCC1,1 (inactive)
6,O=C(CSc1nnc(-c2ccccc2Cl)o1)NCc1ccco1,1 (inactive)
7,COc1ccc(-c2noc(-c3cccc(C)c3)n2)cc1,0.889 (inactive)
8,COc1cccc(-c2noc(COc3ccccc3C)n2)c1,1 (inactive)
9,Cc1ccccc1CSc1nnc(-c2ccco2)o1,0.5 (active)
10,O=C(CSc1nnc(-c2ccco2)o1)Nc1cccc(C(F)(F)F)c1,1 (inactive)
11,CCOC(=O)c1sc(NC(=O)CSc2nnc(-c3ccc(Cl)cc3)o2)c(C#N)c1C,1 (inactive)
12,Cc1nc(CSc2nnc(-c3ccccc3)o2)cs1,1 (inactive)
13,COc1nc(C)ccc1-c1noc(-c2ccccc2Cl)n1,1 (inactive)
14,Fc1ccc(-c2nc(-c3ccc4c(c3)OCO4)no2)cc1,1 (inactive)
15,O=C(CSc1nnc(-c2ccccc2)o1)Nc1ccc(F)cc1F,1 (inactive)
16,COc1ccccc1-c1nnc(SCc2ccccc2C#N)o1,1 (inactive)
17,COc1nc(-c2ccccc2)ccc1-c1noc(-c2ccco2)n1,1 (inactive)
18,Cc1ccc(-c2noc(-c3ccc4c(c3)OCCO4)n2)cc1,0.615 (active)
19,Cc1cc(OCc2nc(-c3ccccc3)no2)cc(C)c1Cl,1 (inactive)
